# Test results as given in PubChem BioAssay AID504753 (Sanford-Burnham Center for Chemical Genomics, 2011).
# In all, about 2,400 compounds went through this assay and about 820 (34%) were called active.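 How the source made its calls: active means inhibition of at least 50% at 20 µM in any single replicate; inactive means the rest.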 Not all results are given here.
# Test system: glucose-6-phosphate dehydrogenase-6-phosphogluconolactonase (PfGluPho), Plasmodium falciparum 3D7
# Assay: malaria parasite PfGluPho enzyme inhibition – biochemical, fluorescence intensity, single concentration, confirmation (AID 504753);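 further: 0% = DMSO with substrate and 100% = DMSO lacking glucose-6-phosphate substrate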
# Settings: recombinant PfGluPho, NADPH-diaphorase-resazurin fluorescence; at 20 µM; active compounds read high
row,Compound,inhibition
1,Cc1cccc(C(=O)Nc2nnc(S(=O)(=O)N3CCCCCC3)s2)c1,52.1% (active)
2,COc1ccc(Cl)cc1-n1c(=S)sc2c(=O)n(-c3ccc(F)cc3)c(SCC(=O)O)nc21,34.5% (inactive)
3,COCCNC(=O)Nc1ccc2nc(-c3ccco3)c(-c3ccco3)nc2c1,34.8% (inactive)
4,Cc1ccc(-c2cn3cc(C)ccc3n2)cc1,40.7% (inactive)
5,Cc1nc([N+](=O)[O-])nn1C12CC3CC(CC(Br)(C3)C1)C2,26.5% (inactive)
6,O=C(Nc1nnc(S(=O)(=O)N2CCCCCC2)s1)c1cccc(Br)c1,55.3% (active)
7,CCOC(=O)C1=C(c2ccc(OC)cc2)C(=O)c2ccccc2C1=O,82.8% (active)
8,CCOc1ccccc1Nc1ccc2nonc2c1[N+](=O)[O-],45.4% (inactive)
9,Nc1ccc(-c2nnc(-c3ccc(-c4ccccc4)cc3)o2)cc1,15.4% (inactive)
10,CCOc1ccc(-n2c(N)c(C(=O)NCC3CCCO3)sc2=S)cc1 (centres undefined),24.8% (inactive)
11,O=c1c2c(nc3cc(-c4cccc(Cl)c4)[nH]n13)CCCC2,41.6% (inactive)
12,C=C1c2cccc(OC)c2O[C@H](C(=O)OCC)[C@@H]1CCCCCC,-4.41% (inactive)
13,S=c1[nH]nc(-c2cc(-c3ccsc3)n[nH]2)n1-c1ccccc1,12.6% (inactive)
14,N#Cc1ccccc1-n1c(N)c(C(=O)N2CCCC2)sc1=S,31% (inactive)
15,O=C(N/N=C\c1cccc(Br)c1)c1ccccc1-n1cccc1,32% (inactive)
16,OCCN1CCN(C(=S)c2ccc(-c3ccccc3)cc2)CC1,50.8% (active)
17,O=c1oc2ccccc2cc1-c1cn(-c2ccccc2)c(=S)[nH]1,18.8% (inactive)
18,Cc1ccc(/C=C/C(=O)Nc2ccc([N+](=O)[O-])c(NC(=O)/C=C/c3ccc(C)o3)c2)o1,65.5% (active)
19,O=C(COc1ccccc1)Nc1nonc1NC(=O)COc1ccccc1,19.8% (inactive)
20,COc1cccc(NC(=O)NCc2ccc(F)cc2)c1,-14.2% (inactive)
21,O=C(Nc1nnc(S(=O)(=O)N2CCOCC2)s1)c1cccc(Br)c1,60.9% (active)
22,Nc1ccc2nc3c(=O)[nH]c(=S)[nH]c3nc2c1,23.1% (inactive)

row,Compound,inhibition
1,C=CCc1ccccc1OCC(=O)N/N=C/c1ccccc1OCC,55.4% (active)
2,COc1ccc(OCc2nnc3n2N=C(c2ccccc2)C(CC(=O)O)S3)cc1 (centres undefined),66.8% (active)
3,COc1ccc(C(=O)Nc2ccccc2C(=O)N/N=C/c2ccc(O)c(OC)c2)cc1,26.4% (inactive)
4,S=C(NN=Cc1ccccn1)Nc1ccccn1,39.7% (inactive)
5,COC(=O)CCc1sc(Nc2ccc(Br)cc2)nc1-c1ccc(OC)cc1,-3.8% (inactive)
6,COC(=O)c1sc(=S)n(-c2ccccc2)c1N,17% (inactive)
7,CSc1n[nH]c(=S)n1N,19.9% (inactive)
8,CCc1c(C)[nH]c(=S)c(C#N)c1C,46% (inactive)
9,COc1ccc(CC(=O)NCC(=O)N/N=C/c2cc(Br)ccc2OC)cc1,70.9% (active)
10,Nc1ccc2[nH]c(=S)sc2c1,35.6% (inactive)
11,Cn1c(CCC(=O)OCC(=O)NCc2ccccc2Cl)nc(=O)c2ccccc21,37.4% (inactive)
12,COc1cccc(C(=O)Nc2nnc(S(=O)(=O)N3CCOCC3)s2)c1,81% (active)
13,CCN1CCCC1CNC(=O)c1ccc2c(c1)NC(=O)/C(=C\c1ccccc1F)S2 (centres undefined),110% (active)
14,Cc1ccc(C(=O)/C=C/c2c(C)nn(-c3ccccc3)c2Cl)cc1,-5.72% (inactive)
15,COc1cccc(C(=O)Nc2nnc(S(=O)(=O)N(C)c3ccccc3)s2)c1,73.6% (active)
16,CN1CCN(c2ccc(NC(=O)c3ccc4c(c3)OCCO4)cc2Cl)CC1,17.7% (inactive)
17,NC(=O)c1c(Nc2nc3c(F)cccc3s2)sc2c1CCCC2,2.29% (inactive)
18,Cc1cccn2c(CN(C)C3CCCc4ccccc43)c(C(=O)N3CCOCC3)nc12 (centres undefined),34.2% (inactive)
19,O=C(Nc1ccc(F)cc1)c1cc2c(s1)CCCC2,15.8% (inactive)
20,O=C(Nc1sc2c(c1C(=O)O)CCC2)c1ccccc1F,33.8% (inactive)
21,O=C(CCn1nnc2ccccc21)OCC(=O)c1ccc([N+](=O)[O-])cc1,12.8% (inactive)
22,Cc1ccc(OCC(=O)Nc2ccccc2Sc2ccc(Cl)cc2)c([N+](=O)[O-])n1,40.8% (inactive)

row,Compound,inhibition
1,Cc1ccc(NC(=O)Cn2sc3ccccc3c2=O)cc1,107% (active)
2,Cc1cc(Nc2ccc(Br)cc2)nc2ccccc12,-14% (inactive)
3,COCCN1C=C2C(=O)C(C)(OC(=O)C3CCCC3)C(=O)C=C2C=C1c1ccsc1 (centres undefined),29.9% (inactive)
4,O=[N+]([O-])c1c(NCCO)cc(Sc2nc3ccccc3s2)c2nonc12,68.6% (active)
5,Oc1ccc(N=Cc2c(O)ccc3ccccc23)cc1,2.98% (inactive)
6,CC(C)(C)c1nnc(NC(=O)C2c3ccccc3Oc3ccccc32)s1,27.4% (inactive)
7,CCN(CC)c1ccc2oc(=O)c(C)nc2c1,97.5% (active)
8,CCC(=C/c1sc2ccc3ccccc3c2[n+]1C)/C=C1\Sc2ccc3ccccc3c2N1C,-4.66% (inactive)
9,O=C1OC(Oc2ccc(Br)cc2)(c2ccccc2)c2ccccc21 (centres undefined),-21.5% (inactive)
10,Cc1cccc(-n2c(N)c(C(=O)N3CCN(C)CC3)sc2=S)c1,45.5% (inactive)
11,Clc1ccc2c(c1)C1=C(C(c3ccncc3)O2)C(c2ccc(Br)cc2)n2ncnc2N1 (centres undefined),42.4% (inactive)
12,O=C(Nc1ccc(OC(F)(F)F)cc1)c1ccc2c(c1)no[n+]2[O-],10.5% (inactive)
13,Cc1ccc2nc(-c3cccc(Br)c3)cc(C(=O)Nn3cnnc3)c2c1,27.5% (inactive)
14,Oc1c(C=Nc2cccc3nsnc23)ccc2ccccc12,27.2% (inactive)
15,S=c1[nH]nc(-c2cc(-c3ccccc3)n[nH]2)n1/N=C/c1c2ccccc2cc2ccccc12,-2.97% (inactive)
16,COc1ccc2c(c1)c(=Cc1ccc(N(C)C)cc1)c1cc(-c3ccccc3)[n+](C)n12,74% (active)
17,Cn1c(-c2sccc2OCc2cccc(C(F)(F)F)c2)n[nH]c1=S,52.9% (active)
18,COc1ccc(C(=O)Nc2cc(C)c(NC(=O)c3ccccc3OC)cn2)cc1,15.4% (inactive)
19,O=[N+]([O-])c1ccc(N2CCN(c3ccc(O)cc3)CC2)c(Cl)c1,8.94% (inactive)
20,CCc1cc(C(N)=O)c(NC(=O)c2ccc(OC)cc2)s1,16% (inactive)
21,Oc1c(CN2CCOCC2)ccc(CN2CCOCC2)c1O,31.4% (inactive)
22,O=C(NC1=CC(=O)c2ccccc2C1=O)c1ccccc1,51.5% (active)

row,Compound,inhibition
1,Cc1cc(Nc2ccc(Cl)cc2)nc(N2CCOCC2)n1,11.2% (inactive)
2,O=c1[nH]c2ccccc2n2c(-c3ccccc3)nnc12,102% (active)
3,COc1ccc(-c2nn(-c3ccccc3)cc2/C=N/Nc2ccccn2)cc1OC,20.9% (inactive)
4,Cc1ccc2nc(-c3ccc(Br)cc3)cn2c1,40.1% (inactive)
5,Cc1cc(N)n2nc(-c3ccc(C(C)(C)C)cc3)cc2n1,29.4% (inactive)
6,O=C(CN1CCN(c2ccc(O)cc2)CC1)Nc1ccc(-c2ccccc2)cc1,22.2% (inactive)
7,Cn1c(-c2ccco2)nc2cc3ccccc3cc21,22.1% (inactive)
8,O=C(CSc1cccc2cccnc12)N/N=C/c1cccnc1,15.1% (inactive)
9,CCc1c(C)sc(NC(=O)c2cccs2)c1C(N)=O,16.4% (inactive)
10,O=[N+]([O-])c1ccc(C=Nc2ccc(Cl)cc2Cl)s1,4.17% (inactive)
11,COc1ccc(CCn2c(NN=C3CCCC3)nc3c2c(=O)[nH]c(=O)n3C)cc1,61.9% (active)
12,COc1ccc(OCc2n[nH]c(=S)n2N)cc1,46.2% (inactive)
13,COc1cc(C2CC(=O)N3CN(Cc4ccccc4)CSC3=C2C#N)ccc1OCc1ccccc1 (centres undefined),15.1% (inactive)
14,CCSc1nnc(NC(=O)c2ccc(C)cc2)s1,75.1% (active)
15,Cc1nc(N2CCOCC2)sc1C(=O)NN,27.4% (inactive)
16,CCOC(=O)c1sc(NC(=O)CSc2nc(C)cc(C(F)(F)F)n2)c(C#N)c1C,29.8% (inactive)
17,CCOc1cccc(/C=N/N2C(=O)CSC2=S)c1O,10.3% (inactive)
18,O=C(Nc1nc(-c2ccncc2)cs1)C1COc2ccccc2O1 (centres undefined),52.1% (active)
19,CN1c2ccc(C=O)c3c(C=O)ccc(c23)N(C)C1(C)C,20.6% (inactive)
20,COc1cc(C(=S)NCc2ccccc2)cc(Br)c1O,39.6% (inactive)
21,c1ccc(-c2cn3c(n2)CCc2ccc4cccnc4c2-3)cc1,56.4% (active)
22,COc1cccc(C(=O)Nc2nnc(S(=O)(=O)N3CCCCC3)s2)c1,76.5% (active)

row,Compound,inhibition
1,COC(=O)CCCC1=CC2=CC(=O)C(C)(OC(=O)c3cccs3)C(=O)C2=CN1CC(C)C (centres undefined),2.11% (inactive)
2,CCOc1ccccc1/C=N/NC(=O)CNC(=O)COc1ccccc1,104% (active)
3,O=C(CSc1nnc(SCc2ccc(Cl)cc2)s1)N/N=C/c1ccccc1Cl,30.5% (inactive)
4,C#CCOCCOCCOCCNc1nc(N2CCN(C(=O)CCCCCCCCCCNC(=O)Cn3cc(CCCCCN)nn3)CC2)nc(N2CCN(C(=O)CCCCCCCCCCNC(=O)[C@H](CO)n3cc(CCCSC)nn3)CC2)n1,-12.8% (inactive)
5,Cc1ccnc(-n2sc3ccccc3c2=O)n1,54.5% (active)
6,O=C1/C(=C\c2ccc([N+](=O)[O-])cc2)CS(=O)(=O)C/C1=C/c1ccc([N+](=O)[O-])cc1,56.5% (active)
7,Cn1sc(=O)c2cc(S(=O)(=O)NC3CC3)ccc21,40% (inactive)
8,O=C(CN1CCN(c2ccc(O)cc2)CC1)Nc1cc(S(=O)(=O)N2CCOCC2)ccc1Cl,50% (active)
9,COc1ccc(-n2c(C)cc(C(=O)CSc3nnc(-c4cccs4)o3)c2C)cc1,14.3% (inactive)
10,COc1ccc(Nc2cc(Sc3ccc(OC)cc3)ncn2)cc1,26.3% (inactive)
11,COCCNC(=S)Nc1cc(S(=O)(=O)N2CCOCC2)ccc1N1CCCCC1,44.5% (inactive)
12,O=C(Nc1ccc(S(=O)(=O)N2CCOCC2)cc1)c1ccc2ncsc2c1,12.6% (inactive)
13,O=C(/C=C/c1ccco1)Nc1ccc(Oc2ccccc2)cc1,-1.92% (inactive)
14,Cc1c(-c2ccccc2)n[nH]c1C(=O)N=Nc1c(O)[nH]c2ccccc12,38.1% (inactive)
15,COc1cc(OC)c(C(=O)Nc2ccc(N(C)C)cc2)cc1OC,15.6% (inactive)
16,COc1ccc(Cl)cc1NC(=O)CN(C)C(=O)CCCc1c[nH]c2ccccc12,27.2% (inactive)
17,CC1=CC(C)(C)Nc2ccc(OC(=O)CN3C(=O)C4CCCCC4C3=O)cc21 (centres undefined),12.7% (inactive)
18,Cc1ccc(-c2nc3ccc(Cl)cn3c2Cc2ccccc2)cc1,16% (inactive)
19,COc1c(O)ccc2c1CN1CCc3cc4c(cc3C1C2)OCO4 (centres undefined),71.4% (active)
20,O=C1C=CC(=O)N1c1ccc(N2CCCCC2)cc1,63.8% (active)
21,CC(C)(C)NC(=O)COc1ccc(CNc2ccc3[nH]c(=O)[nH]c3c2)cc1,66.8% (active)
